From PubChem BioAssay come the findings set out here.

For one test, the target named is Albumin (Bos taurus) (UniProt P02769). Briefly: compounds binding labelled BSA control protein – biochemical, small-molecule microarray, Alexa647 label, 635/667 nm fluorescence, artefact control for SMM control protein annotation, profiling panel (AID 1118).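 Further: score merges 667 nm emission intensity and signal-to-noise per printed compound spot.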 The note with it: BSA-A647 binding, fluorescence 635 nm, higher = more signal.
Sequence of Albumin (Bos taurus) (P02769 whole entry, looked up): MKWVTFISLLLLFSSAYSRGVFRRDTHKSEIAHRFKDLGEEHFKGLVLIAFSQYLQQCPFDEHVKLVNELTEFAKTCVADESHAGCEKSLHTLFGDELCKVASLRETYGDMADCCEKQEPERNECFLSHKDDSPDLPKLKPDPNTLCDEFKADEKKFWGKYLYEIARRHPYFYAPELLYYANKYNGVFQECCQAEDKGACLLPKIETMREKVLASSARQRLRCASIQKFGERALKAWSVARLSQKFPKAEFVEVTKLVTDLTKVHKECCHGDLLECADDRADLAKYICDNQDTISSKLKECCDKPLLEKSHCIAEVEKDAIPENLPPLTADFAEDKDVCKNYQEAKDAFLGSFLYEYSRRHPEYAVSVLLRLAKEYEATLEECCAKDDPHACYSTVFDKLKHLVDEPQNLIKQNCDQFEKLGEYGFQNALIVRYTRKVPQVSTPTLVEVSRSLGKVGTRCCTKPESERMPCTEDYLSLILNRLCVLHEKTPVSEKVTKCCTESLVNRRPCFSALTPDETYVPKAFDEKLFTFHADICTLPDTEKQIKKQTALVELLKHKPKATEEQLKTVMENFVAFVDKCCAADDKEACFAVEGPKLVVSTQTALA
Test [1] in a line: probe aXIP binding to arrayed compounds – biochemical, NeuroSMM set, 635/667 nm fluorescence, primary screen (AID 1119).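 Further: probe is the protein aXip251-270 applied at 1 µg/mL to compound-printed slides; binding of probe to printed compounds measured as 667 nm fluorescence plus signal to noise.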 Conditions: small-molecule microarray, higher = more signal, called active from +8 up or from −8 down.
Test [2] in a line: probe aNOTCH3 binding on compound microarray – biochemical, small-molecule microarray, 635/667 nm fluorescence, primary screen (AID 1120).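 Further: probe is a biotin-tagged antibody raised against NOTCH3 rather than NOTCH3 protein; score merges spot fluorescence near 667 nm with spot signal to noise.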 Conditions: higher = more signal.
The nature of test [3]: probe aNOTCH2 binding on compound microarray – biochemical, small-molecule microarray, 635/667 nm fluorescence, primary screen (AID 1121).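 Further: score merges feature fluorescence read at 667 nm with its signal to noise.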 The note with it: higher = more signal.
Test [4] deals with Carbonic anhydrase 2 (Homo sapiens) (UniProt P00918). Briefly: compounds binding carbonic anhydrase 2 – biochemical, small-molecule microarray, Alexa647-labelled CAII, profiling panel (AID 1122). The note with it: CAII-A647 binding fluorescence, higher = more signal.
A short description of test [5]: COS7 lysate on small-molecule microarray, probe aHis, 635 nm (AID 1123).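 Further: z-score combines 667nm fluorescence intensity with signal-to-noise per printed compound spot.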 The note with it: COS7 cell lysate, fluorescence, higher = more signal.
Test [6] in a line: probe aLAP1 signal on lysate-treated microarray – cell lysate, small-molecule microarray, COS7 lysate, primary screen (AID 1124).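 Further: lysate comes from COS7 cells expressing LAP1 and is applied at 0.3 µg/mL; score merges spot fluorescence near 667 nm with signal-to-noise over triplicate slides.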 Conditions: probe aLAP1, fluorescence, higher = more signal.
A further test relates to Sam68 (KHDRBS1). As to the kind of experiment: compounds binding KHDRBS1 protein – biochemical, small-molecule microarray, 635 nm fluorescence, primary screen (AID 1125).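 Further: score merges 667 nm channel intensity with signal to noise over triplicate slides.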 Conditions: higher = more signal.
Test [7] has as its system Chordin-like protein 2 (CHRDL2). Briefly: compounds binding chordin-like 2 – biochemical, small-molecule microarray, 635 nm fluorescence, primary screen (AID 1126).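 Further: printed compound slides probed with Chrdl2 protein at 4 µg/mL for 1 h at 4 C; score merges 667 nm emission intensity with signal to noise over three replicate slides.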 Conditions: fluorescence 635 nm, higher = more signal.
Test [8] has as its target Concanavalin-A (Canavalia ensiformis) (UniProt P02866). As to the kind of experiment: compounds binding concanavalin A lectin – biochemical, small-molecule microarray, Alexa647 label, 635 nm, artefact control for SMM control protein annotation, primary screen (AID 1127).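 Further: z combines 667 nm emission intensity with signal-to-noise across three replicate slides.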 Conditions: ConA-A647 binding fluorescence, higher = more signal.
Test [9] in a line: compounds binding Alexa647 anti-His antibody – biochemical, small-molecule microarray, 635 nm fluorescence, artefact control for SMM control protein annotation, primary screen (AID 1128).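 Further: score merges feature fluorescence with signal-to-noise for each printed compound spot.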 Conditions: higher = more signal.
Test [10] deals with Human papillomavirus type 1a E7 protein (residues 1-88). As to the kind of experiment: HPV1a E7 small-molecule binders, primary screen, biochemical, small-molecule microarray, residues 1-88, 635 nm (AID 1129). The note with it: small-molecule microarray binding, fluorescence 635 nm; higher = more signal.
The target in test [11] is Focal adhesion kinase 1 (Homo sapiens) (UniProt Q05397). Briefly: PTK2 protein binding on printed compound slides – biochemical, small-molecule microarray, 635/667 nm fluorescence, BSA, DTT, primary screen (AID 1130).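 Further: composite of spot emission at 667 nm and signal to noise over triplicate slides.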 The note with it: 635 nm fluorescence, higher = more signal.
Sequence of Focal adhesion kinase 1 (Homo sapiens) (Q05397 whole entry, looked up): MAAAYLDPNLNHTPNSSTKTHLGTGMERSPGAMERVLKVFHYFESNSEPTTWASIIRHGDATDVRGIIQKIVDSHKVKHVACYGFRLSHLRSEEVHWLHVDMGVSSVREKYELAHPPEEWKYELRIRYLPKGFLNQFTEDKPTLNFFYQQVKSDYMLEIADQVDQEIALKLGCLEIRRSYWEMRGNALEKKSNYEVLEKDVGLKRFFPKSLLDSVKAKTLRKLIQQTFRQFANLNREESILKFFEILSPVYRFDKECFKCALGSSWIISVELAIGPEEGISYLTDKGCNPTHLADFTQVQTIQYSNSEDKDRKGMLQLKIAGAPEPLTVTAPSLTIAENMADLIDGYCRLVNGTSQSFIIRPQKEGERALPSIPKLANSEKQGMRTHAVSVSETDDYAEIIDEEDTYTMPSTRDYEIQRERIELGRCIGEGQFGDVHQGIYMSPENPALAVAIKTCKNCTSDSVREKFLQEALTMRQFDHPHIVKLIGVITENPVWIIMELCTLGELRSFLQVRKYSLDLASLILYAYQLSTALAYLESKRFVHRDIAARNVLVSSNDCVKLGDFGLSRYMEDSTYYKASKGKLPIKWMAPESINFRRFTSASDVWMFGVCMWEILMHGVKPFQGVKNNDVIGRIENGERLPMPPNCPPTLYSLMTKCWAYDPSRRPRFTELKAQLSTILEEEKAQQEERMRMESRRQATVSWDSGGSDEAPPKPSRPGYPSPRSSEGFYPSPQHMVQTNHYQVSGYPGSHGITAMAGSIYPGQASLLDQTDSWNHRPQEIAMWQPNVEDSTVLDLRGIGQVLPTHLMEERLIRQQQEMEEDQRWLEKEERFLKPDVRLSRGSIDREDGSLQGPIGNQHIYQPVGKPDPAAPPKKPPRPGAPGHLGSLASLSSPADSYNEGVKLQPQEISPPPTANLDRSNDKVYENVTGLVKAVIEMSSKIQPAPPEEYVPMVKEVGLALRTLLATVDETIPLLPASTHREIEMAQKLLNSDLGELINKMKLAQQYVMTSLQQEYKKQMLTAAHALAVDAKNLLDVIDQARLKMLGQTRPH
Test [12] concerns Fibrinogen (Alexa647-labelled). As to the kind of experiment: Alexa647-fibrinogen binding to printed small molecules – biochemical, small-molecule microarray, 635/667 nm fluorescence, artefact control for SMM control-protein annotation, profiling panel (AID 1131).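 Further: z-score merges 667 nm fluorescence with per-spot signal-to-noise over triplicate slides.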 The note with it: fibrinogen-A647 binding fluorescence, higher = more signal.
The target in test [13] is Follistatin (Homo sapiens) (UniProt P19883). Briefly: FST protein binding to printed compounds – biochemical, small-molecule microarray, 635/667 nm fluorescence, primary screen (AID 1132). Conditions: 635 nm fluorescence, higher = more signal.
Sequence of Follistatin (Homo sapiens) (P19883 whole entry, looked up): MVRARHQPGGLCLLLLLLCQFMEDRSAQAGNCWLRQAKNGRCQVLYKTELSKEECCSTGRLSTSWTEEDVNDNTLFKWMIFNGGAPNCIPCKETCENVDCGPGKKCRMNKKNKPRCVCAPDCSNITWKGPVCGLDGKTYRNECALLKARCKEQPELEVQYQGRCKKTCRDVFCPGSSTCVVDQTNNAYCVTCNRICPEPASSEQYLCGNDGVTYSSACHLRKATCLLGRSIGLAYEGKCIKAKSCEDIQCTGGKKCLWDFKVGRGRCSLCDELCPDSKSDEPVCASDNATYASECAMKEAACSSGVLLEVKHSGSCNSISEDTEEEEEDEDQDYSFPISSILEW
Test [14] concerns the target Fibroblast growth factor 2 (Homo sapiens) (UniProt P09038). As to the kind of experiment: basic fibroblast growth factor binding to printed compounds – biochemical, small-molecule microarray, 635/667 nm fluorescence, primary screen (AID 1133). The note with it: FGF2, fluorescence 635/667, higher = more signal.
A short description of test [15]: JC-1 mitochondrial potential readout, lung cancer cells – cell-based, A549, JC-1 fluorescence, basal, 24 h, 100 nL, profiling panel (AID 1138).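 Further: A549 lung adenocarcinoma cells under basal conditions with no added stimulus; test concentration not given here.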 Conditions: higher = more signal.
The test system of the next test is Lefty1. As to the kind of experiment: Lefty1 protein binding to printed compounds – biochemical, small-molecule microarray, 635/667 nm fluorescence, primary screen (AID 1139). The note with it: fluorescence 635/667, higher = more signal.
The subject of test [16] is wheat germ agglutinin (Triticum aestivum), Alexa647-labelled. As to the kind of experiment: Alexa647-WGA lectin binding to printed small molecules – biochemical, small-molecule microarray, 635/667 nm fluorescence, artefact control for SMM control-protein annotation, profiling panel (AID 1140).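 Further: score merges 667 nm feature emission with signal to noise over triplicate slides.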 The note with it: WGA-A647 binding, 635 nm fluorescence, higher = more signal.

In test [17] the target is Luciferin 4-monooxygenase (Photinus pyralis) (UniProt P08659). Briefly: inhibition of purified Photinus pyralis luciferase – biochemical, luminescence, purified enzyme, 2006 set, primary screen (AID 1141).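 Further: cell-free assay with purified firefly luciferase at 100 ng per well in PBS; test concentration not given here.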 Conditions: purified firefly luciferase, SteadyGlo luminescence, 30 min; higher = more signal, called active from +8 up or from −8 down.
Sequence of Luciferin 4-monooxygenase (Photinus pyralis) (P08659 whole entry, looked up): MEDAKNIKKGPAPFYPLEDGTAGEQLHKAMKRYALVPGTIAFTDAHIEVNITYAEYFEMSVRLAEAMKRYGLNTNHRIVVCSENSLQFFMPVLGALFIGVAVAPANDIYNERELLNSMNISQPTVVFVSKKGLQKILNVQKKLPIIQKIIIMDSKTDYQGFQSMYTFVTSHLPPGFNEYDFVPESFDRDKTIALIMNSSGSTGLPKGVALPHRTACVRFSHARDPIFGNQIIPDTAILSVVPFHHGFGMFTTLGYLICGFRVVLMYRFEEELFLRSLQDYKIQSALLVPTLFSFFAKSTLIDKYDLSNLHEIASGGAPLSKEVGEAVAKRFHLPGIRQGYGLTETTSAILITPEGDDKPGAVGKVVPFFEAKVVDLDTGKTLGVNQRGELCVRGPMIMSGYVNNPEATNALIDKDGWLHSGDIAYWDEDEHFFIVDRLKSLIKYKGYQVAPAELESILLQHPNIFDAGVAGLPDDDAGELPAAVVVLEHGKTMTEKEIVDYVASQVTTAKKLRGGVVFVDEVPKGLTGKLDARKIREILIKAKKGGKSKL

Activity calls are given as the source filed them.

Sequence of Concanavalin-A (Canavalia ensiformis) (P02866 whole entry, looked up): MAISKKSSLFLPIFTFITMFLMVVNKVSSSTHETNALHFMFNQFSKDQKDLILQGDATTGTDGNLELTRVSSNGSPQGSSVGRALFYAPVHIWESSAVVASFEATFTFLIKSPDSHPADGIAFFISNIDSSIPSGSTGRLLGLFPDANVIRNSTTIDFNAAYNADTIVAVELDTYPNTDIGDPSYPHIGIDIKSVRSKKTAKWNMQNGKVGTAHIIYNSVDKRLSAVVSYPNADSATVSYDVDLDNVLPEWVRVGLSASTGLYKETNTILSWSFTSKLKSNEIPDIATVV
Sequence of Fibroblast growth factor 2 (Homo sapiens) (P09038 whole entry, looked up): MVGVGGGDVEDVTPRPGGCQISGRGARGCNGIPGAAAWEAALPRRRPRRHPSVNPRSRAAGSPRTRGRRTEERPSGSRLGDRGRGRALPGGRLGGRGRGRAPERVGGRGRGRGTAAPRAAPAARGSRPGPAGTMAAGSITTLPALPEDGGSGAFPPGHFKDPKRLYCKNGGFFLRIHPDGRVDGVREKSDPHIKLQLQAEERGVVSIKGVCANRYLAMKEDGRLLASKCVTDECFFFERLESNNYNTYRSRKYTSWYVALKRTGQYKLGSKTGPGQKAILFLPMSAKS

For the molecule `CCCC[C@H]1C[C@@H]1[C@@H]1N(P(=O)(c2ccccc2)c2ccccc2)[C@](CO)(c2ccccc2)CC12CC2`, the composite z-score is 0.914 with Albumin (Bos taurus); 0.112 in [2]; 0.281 in test [3]; 0.285 in [4]; 2.17 in [5]; -0.384 in test [6]. The composite z-score in the test on Sam68 (KHDRBS1) is 0.255; in test [7], -1.39; in test [8], 0.558; in test [9] it was 0.108; in test [10] it was 1.12; in [11] it was 0.737. Besides, the composite z-score in test [12] is 0.936; in test [13] it was 0.156; in test [14], -1.11; in the test with Lefty1 it was -0.519; in [16], 0.434. Besides, the composite Z-score in test [1] was -0.0435 (inactive). Moreover, the z-score was -1.75 in test [15] and 2.75 (inactive) in test [17].
Take `C=C(C(=O)CC[C@@H](OC(=O)c1cccnc1)c1ccc(CO)o1)C(C)C`: the composite z-score in the test with Albumin (Bos taurus) was 0.0207; in test [2], 0.101; in [3], -0.0698; in test [4], 0.614; in [5], 0.583; in [6], 0.697. In addition, the composite z-score with Sam68 (KHDRBS1) is 1.24; in test [7] it was 0.584; in test [8] it was 0.383; in test [9], -0.403; in [10], 0.799; in [11] it was 0.113. The composite z-score in [12] came to 0.82; in [13], 1.26; in test [14], 1.1; in the test on Lefty1, 1.56; in test [16] it was 0.187. The composite Z-score in [1] was 0.278 (inactive). The z-score in [15] was 0.288; in test [17], -1.96 (inactive).
Regarding `CC1(C)C(=O)C(c2ccccc2)=C2CN3C(=O)N(CCc4ccccc4)C(=O)C3(Cc3ccccc3)C=C21` (stereo not given), the composite z-score with Albumin (Bos taurus) was 0.775; in test [2], 0.351; in test [3], 0.121; in test [4] it was 0.644; in test [5], 1.16; in test [6] it was -0.0857. In addition, the composite z-score in the test with Sam68 (KHDRBS1) was 0.516; in test [7], -0.888; in [8], 0.444; in [9], 0.323; in test [10], 1.14; in test [11], 0.369. The composite z-score in test [12] is 0.119; in test [13], 0.552; in test [14], -0.492; in the test on Lefty1, -0.378; in [16], 1.03. In addition, in test [1], the composite Z-score is 0.274 (inactive). In addition, the z-score in test [15] was 0.19; in test [17] it was 0.245 (inactive).
As to `COCCCNC(=O)[C@]1(Cc2ccccc2N=[N+]=[N-])N=C(c2ccc(OCCCO)cc2)O[C@@H]1c1ccccc1CN=[N+]=[N-]`, the composite z-score with Albumin (Bos taurus) amounted to 0.522; in test [2], 0.523; in test [3] it was 0.202; in test [4] it was 0.398; in test [5], 2.51; in test [6], 0.561. For the same molecule, the composite z-score with Sam68 (KHDRBS1) worked out at 1.12; in [7] it was 0.228; in [8] it was 1.13; in test [9], 2.33; in test [10], 1.22; in test [11], 0.631. In addition, the composite z-score in test [12] turned out to be 0.947; in test [13], 1.35; in [14], 0.449; in the test with Lefty1 it was 0.231; in [16] it was 1.12. Moreover, the composite Z-score in test [1] was 0.0955 (inactive). The z-score is -0.418 in test [15] and -2.5 (inactive) in test [17].
Turning to `C=CCC(OC(C)=O)[C@@H]1[C@@H](N(Cc2cc3ccccc3o2)C(=O)c2ccc(C)cc2)c2cc(OCCCO)ccc2N1C(=O)c1ccc(-c2ccccc2)cc1` (stereo not given in full), the composite z-score with Albumin (Bos taurus) is -0.0944; in test [2], 0.102; in [3] it was -0.18; in test [4], 0.0677; in [5], 0.263; in test [6], -0.161. In addition, the composite z-score in the test with Sam68 (KHDRBS1) was 0.318; in test [7] it was 0.073; in test [8], -0.0198; in test [9], -0.277; in test [10], 0.0357; in test [11] it was 0.13. Besides, the composite z-score was 0.122 in test [12]; 0.714 in test [13]; -0.206 in test [14]; 0.239 in the test on Lefty1; 0.107 in [16]. For the same molecule, in test [1], the composite Z-score is 0.0882 (inactive). Besides, the z-score is 0.291 in [15] and 0.352 (inactive) in [17].
With `C=C(C(=O)CC[C@H](OC(=O)c1cccnc1)c1ccccc1OCCO)C(C)C`, the composite z-score with Albumin (Bos taurus) was -0.609; in test [2] it was 0.143; in [3], -0.129; in test [4] it was 0.543; in test [5] it was 1.28; in test [6] it was 0.86. The composite z-score in the test on Sam68 (KHDRBS1) is 0.912; in test [7], 1.39; in [8], 0.49; in [9] it was 0.971; in test [10], 0.834; in [11], 0.092. For the same molecule, the composite z-score in test [12] was 0.101; in test [13], 1.42; in [14] it was 1.83; in the test with Lefty1 it was 1.44; in test [16] it was 0.0398. Further, the composite Z-score in test [1] is -0.507 (inactive). For the same molecule, the z-score in [15] was 0.0404; in test [17] it was -0.0549 (inactive).
For the molecule `C[C@]1(C(=O)NCC(F)(F)F)c2ccccc2C(=O)N(Cc2cc(F)cc(C(F)(F)F)c2)[C@H]1c1ccc(CO)cc1`, the composite z-score is -0.385 in the test with Albumin (Bos taurus); -0.198 in [2]; -0.135 in test [3]; 0.694 in test [4]; 2.18 in test [5]; 0.87 in [6]. In addition, the composite z-score is 1.11 in the test with Sam68 (KHDRBS1); -0.115 in [7]; 0.247 in [8]; -0.99 in test [9]; 0.105 in test [10]; -0.0984 in [11]. The composite z-score was 0.0953 in [12]; 1.24 in test [13]; 0.261 in test [14]; -0.273 in the test on Lefty1; -0.0396 in test [16]. Moreover, in test [1], the composite Z-score was -0.191 (inactive). In addition, the z-score was -1.8 in test [15] and 0.408 (inactive) in test [17].
Regarding `CCCNC(=O)[C@@]1(c2ccc([N+](=O)[O-])cc2)CC(=O)N(CC23CC4CC(CC(C4)C2)C3)[C@@H]1c1ccc(CO)cc1I`, the composite z-score is 0.41 in the test with Albumin (Bos taurus); 0.216 in test [2]; 0.126 in [3]; 0.118 in test [4]; 1.33 in test [5]; 0.137 in test [6]. Further, the composite z-score in the test with Sam68 (KHDRBS1) was 0.974; in [7], -0.366; in [8], 0.519; in test [9], 1.02; in [10], 1.08; in test [11], 1.19. Further, the composite z-score in [12] was -0.0329; in test [13], 0.541; in test [14] it was 0.753; in the test with Lefty1, -0.462; in test [16] it was 0.519. In test [1], the composite Z-score was 0.609 (inactive). Moreover, the figures for the z-score in [15] and in test [17] were 1.04 and -0.1 (inactive), respectively.
